This note sets out measurements from PubChem BioAssay (Tox21).

SMILES strings stand for the structures. Inconclusive results are not listed. Activity calls are given as the source filed them. Unless noted, the call rests on the fitted dose curve; in most records, active means well fitted curve in the direction sought with a large enough effect in the repeat runs; inconclusive means weak or mixed curves; inactive means no such curve, though single readings can be large; an effect the other way counts as inactive or inconclusive.

Test [1] can be described thus: qHTS assay to identify small molecule antagonists of the glucocorticoid receptor (GR) signaling pathway - cell viability counter screen (AID 720693). Further: nearly all actives have a fitted effect of over 55% in size. Further: potency means the concentration at half of the fitted maximal effect.
Test [2] can be described thus: qHTS assay for identifying genotoxic compounds that show differential cytotoxicity against isogenic chicken DT40 cell lines with known DNA damage response pathways - wild type cell line (AID 743012). Further: nearly all actives have a fitted effect of over 60% in size. Further: potency means the concentration at half of the fitted maximal effect. Put shortly: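 300 wt DT40 cells/well; cpd (DMSO) pintool-transferred after ~0.5 h at 37 C/5% CO2; 40 h incubation; CellTiter-Glo added, 30 min RT; luminescence read.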
(In general: qHTS replaces the single test concentration by a dilution series.)

Test [3] is described as follows: qHTS assay for identifying genotoxic compounds that show differential cytotoxicity against isogenic chicken DT40 cell lines with known DNA damage response pathways - Rev3 mutant cell line (AID 743014). Further: nearly all actives have a fitted effect of over 55% in size. Further: potency means the concentration at half of the fitted maximal effect.
A short description of test [4]: qHTS assay for identifying genotoxic compounds that show differential cytotoxicity against isogenic chicken DT40 cell lines with known DNA damage response pathways - Rad54/Ku70 mutant cell line (AID 743015). Further: nearly all actives have a fitted effect of over 60% in size. Further: potency means the concentration at half of the fitted maximal effect.
A short description of test [5]: qHTS assay to identify small molecule antagonists of the androgen receptor (AR) signaling pathway - cell viability counter screen (AID 743033; further: nearly all actives have a fitted effect of over 45% in size; further: potency means the concentration at half of the fitted maximal effect).
Test [6] has as its target Androgen receptor (Homo sapiens) (UniProt P10275). Description: qHTS assay to identify small molecule agonists of the androgen receptor (AR) signaling pathway (AID 743036; active means well fitted activation curve with a large enough effect in the signal ratio in the repeat runs, with a control signal flat, not every such curve was filed as active; the % refers to the signal ratio; further: potency means the concentration at half of the fitted maximal effect). Put shortly: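 Quantitative HTS of the Tox21 10K library in HEK293 cells bearing a stably integrated UAS-controlled beta-lactamase reporter. Compound exposure lasted 16 h at 37C. Reporter activity was detected by FRET substrate fluorescence after 2 h at room temperature.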

For test [7] the target is unchanged. Kind of test: qHTS assay to identify small molecule agonists of the androgen receptor (AR) signaling pathway using the MDA cell line (AID 743040; further: nearly all actives have a fitted effect of over 20% in size; further: potency means the concentration at half of the fitted maximal effect). Put shortly: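 Stable MMTV-luciferase reporter in MDA-kb2 cells; note the promoter carries GR as well as AR response elements. 16 h compound treatment, 37C, 0% CO2; ONE-Glo luminescence endpoint.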
Test [8] in a line: qHTS assay to identify small molecule antagonists of the androgen receptor (AR) signaling pathway using the MDA cell line - cell viability counter screen (AID 743041; further: nearly all actives have a fitted effect of over 45% in size). Put shortly:
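Using the breast carcinoma line MDA-kb2 AR-luc, test chemicals were co-incubated with R1881 for 16 h; CellTiter-Fluor reagent, added at 15.5 h, provided a fluorescence measure of live cells.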

The target in test [9] is Androgen receptor (Homo sapiens) (UniProt P10275). Description: qHTS assay to identify small molecule antagonists of the androgen receptor (AR) signaling pathway using the MDA cell line (AID 743042; further: nearly all actives have a fitted effect of over 55% in size; further: potency means the concentration at half of the fitted maximal effect). Put shortly: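 Antagonist mode: compounds plus R1881 agonist added to MDA-kb2 AR-luc cells, incubated 16 h at 37C. Luciferase reporter luminescence quantified, with multiplexed CellTiter-Fluor readout for cell viability.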
Sequence of Androgen receptor (Homo sapiens) (P10275 whole entry, looked up): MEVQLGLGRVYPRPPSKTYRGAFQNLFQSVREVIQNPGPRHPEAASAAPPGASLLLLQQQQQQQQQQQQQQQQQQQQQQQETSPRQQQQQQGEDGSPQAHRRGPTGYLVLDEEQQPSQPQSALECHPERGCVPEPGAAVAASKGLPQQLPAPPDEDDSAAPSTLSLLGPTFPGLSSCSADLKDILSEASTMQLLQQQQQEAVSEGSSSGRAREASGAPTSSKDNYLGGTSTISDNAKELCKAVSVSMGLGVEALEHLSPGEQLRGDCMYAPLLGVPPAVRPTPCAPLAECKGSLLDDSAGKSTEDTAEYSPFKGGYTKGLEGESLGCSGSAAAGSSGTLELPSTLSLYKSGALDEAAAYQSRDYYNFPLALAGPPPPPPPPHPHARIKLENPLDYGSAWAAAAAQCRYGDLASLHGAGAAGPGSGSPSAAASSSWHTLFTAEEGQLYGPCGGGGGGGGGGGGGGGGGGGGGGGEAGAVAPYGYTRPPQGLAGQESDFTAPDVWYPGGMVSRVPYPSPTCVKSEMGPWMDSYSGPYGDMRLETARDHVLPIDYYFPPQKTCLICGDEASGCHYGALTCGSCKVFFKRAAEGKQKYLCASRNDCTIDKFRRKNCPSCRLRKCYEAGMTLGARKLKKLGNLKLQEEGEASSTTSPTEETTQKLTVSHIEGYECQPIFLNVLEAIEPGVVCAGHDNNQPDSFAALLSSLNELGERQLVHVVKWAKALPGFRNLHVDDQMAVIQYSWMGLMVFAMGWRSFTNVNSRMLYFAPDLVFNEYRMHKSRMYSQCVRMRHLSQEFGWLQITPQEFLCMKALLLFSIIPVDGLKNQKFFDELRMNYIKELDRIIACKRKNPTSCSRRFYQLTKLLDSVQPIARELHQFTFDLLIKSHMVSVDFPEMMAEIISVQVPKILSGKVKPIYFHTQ

Turning to `C#C[C@]1(O)CC[C@H]2[C@@H]3CCC4=C/C(=N/O)CC[C@@H]4[C@H]3CC[C@@]21CC`, the Potency entry in [1] and in [5] was “inactive” each time. Moreover, the Potency in test [2] is 16.8 µM (active); in [3], 23.7 µM (active); in test [4], 21.1 µM (active); in test [6], 4.25 µM (active).

Turning to `C=C1CC[C@H](O)CC1=C/C=C1\CCC[C@]2(C)[C@@H]([C@H](C)CCCC(C)(C)O)CC[C@@H]12`, the Potency was 10.7 µM (active) in test [1]; 5.96 µM (active) in [2]; 6.68 µM (active) in [3]; 5.96 µM (active) in [4]; 26.6 µM (active) in test [9]. Further, the Potency result in test [5], in test [6], in [7] and in test [8] was “inactive” throughout.

In the case of `C[N+]1(C)CCN(CC(O)(c2ccccc2)C2CCCCC2)CC1` (stereo not drawn), the Potency result in [1], in [2], in test [3], in test [4], in test [5] and in [7] was “inactive” throughout. The Potency result in test [8] and in [9] was “inactive” throughout.

For the compound `C#CCC(Cc1cnc2nc(N)nc(N)c2n1)c1ccc(C(=O)N[C@@H](CCC(=O)O)C(=O)O)cc1` (stereo partly drawn), the Potency result in test [1], in test [7], in [8] and in test [9] was “inactive” in each case. The Potency in [2] is 0.0106 µM (active); in [3], 0.0168 µM (active); in [4] it was 0.0237 µM (active); in [5] it was 0.169 µM (active).

With `O=C(NOC[C@H](O)CO)c1ccc(F)c(F)c1Nc1ccc(I)cc1F`, the Potency result in test [1], in [2], in test [3], in test [4], in test [5] and in [7] was “inactive” throughout. In addition, in test [8], the Potency result was “inactive”.

On to `CCCCOC(=O)C(=O)Nc1cccc(-c2nn[nH]n2)c1`, for which the Potency entry in test [1], in test [2], in test [3], in test [4], in test [5] and in [6] was “inactive” throughout. In addition, the Potency result in [8] and in test [9] was “inactive” each time.

For `Cc1ccc(C2(O)CCN(CCCC(=O)c3ccc(F)cc3)CC2)cc1`, the Potency result in test [1], in [5] and in [8] was “inactive” throughout. Moreover, the Potency in test [2] was 11.9 µM (active); in test [3] it was 11.9 µM (active); in test [4] it was 10.6 µM (active).

As to `O=C1/C(=C\c2cccs2)CCC/C1=C\c1cccs1`, the Potency result in test [1], in test [5], in test [7], in test [8] and in test [9] was “inactive” throughout. The Potency in [2] was 23.7 µM (active); in [3] it was 26.6 µM (active); in [4], 29.8 µM (active).

As for `CC1(C)C2CC[C@]3(C)[C@H](C(=O)C=C4[C@@H]5C[C@@](C)(C(=O)O)CC[C@]5(C)CC[C@]43C)[C@@]2(C)CC[C@@H]1O[C@H]1O[C@H](C(=O)O)[C@@H](O)[C@H](O)[C@H]1O[C@@H]1O[C@H](C(=O)O)[C@@H](O)[C@H](O)[C@H]1O` (stereo partly drawn), the Potency result in test [1], in test [2], in test [3], in test [4], in test [5] and in test [8] was “inactive” throughout.

Take `Cc1ncc(C[n+]2csc(CCOP(=O)(O)OP(=O)(O)O)c2C)c(N)n1`: the Potency result in test [1], in test [2], in test [3], in test [4], in test [5] and in [6] was “inactive” each time. The Potency entry in [7], in test [8] and in test [9] was “inactive” in each case.

Consider `CS(=O)(=O)OCC(O)C(O)COS(C)(=O)=O` (stereo not drawn), for which the Potency result in [1], in test [5], in test [7], in test [8] and in [9] was “inactive” throughout. For the same compound, the Potency in test [2] is 8.41 µM (active); in test [3] it was 1.33 µM (active); in test [4], 23.7 µM (active).

Turning to `CCCCC(F)(F)[C@@]1(O)CC[C@H]2[C@@H](CC(=O)[C@@H]2CCCCCCC(=O)O)O1`, the Potency entry in test [1], in [2], in test [3], in test [4], in test [5] and in test [7] was “inactive” in each case. Further, the Potency entry in test [8] and in test [9] was “inactive” throughout.

On to `CC#CCC(C)[C@H](O)/C=C/[C@@H]1[C@H]2c3cccc(CCCC(=O)O)c3O[C@H]2C[C@H]1O` (stereo partly drawn), for which the Potency result in [1], in test [2], in [3], in test [4], in test [5] and in test [7] was “inactive” in each case. In addition, the Potency result in [8] and in [9] was “inactive” each time.

Regarding `CC(CCc1ccc(O)cc1)NCC(O)c1ccc(O)cc1` (stereo not drawn), the Potency entry in test [1], in [2], in [3], in test [4], in test [5] and in test [6] was “inactive” each time. For the same compound, the Potency result in [7], in test [8] and in test [9] was “inactive” throughout.

Consider `COC(F)(F)C(Cl)Cl`, for which the Potency result in test [1], in test [2], in test [3], in test [4], in [5] and in test [7] was “inactive” in each case. The Potency entry in test [8] and in test [9] was “inactive” in each case.

With `CO[C@H]1C[C@H](O[C@H]2[C@H](C)O[C@@H](O[C@@H]3/C(C)=C/C[C@@H]4C[C@@H](C[C@]5(C=C[C@H](C)[C@@H](C6CCCCC6)O5)O4)OC(=O)[C@@H]4C=C(C)[C@@H](O)[C@H]5OC/C(=C\C=C\[C@@H]3C)[C@]54O)C[C@@H]2OC)O[C@@H](C)[C@@H]1O`, the Potency in test [1] was 7.56 µM (active); in [2], 5.31 µM (active); in [3], 6.68 µM (active); in test [4], 5.96 µM (active). Also, the Potency entry in [5] and in [8] was “inactive” in each case.

For `CN1c2c(nc(N)[nH]c2=O)NCC1CNc1ccc(C(=O)NC(CCC(=O)O)C(=O)O)cc1` (stereo not drawn), the Potency result in [1], in [2], in test [3], in [4], in [5] and in test [7] was “inactive” in each case. Besides, the Potency entry in test [8] and in test [9] was “inactive” in each case.

Consider `Nc1ccn(C[C@@H](CO)OCP(=O)(O)O)c(=O)n1`, for which the Potency entry in [1], in test [2], in test [3], in [4], in test [5] and in test [6] was “inactive” throughout. Moreover, the Potency result in [7], in test [8] and in test [9] was “inactive” each time.

On to `C[C@@H](O)[C@H]1C(=O)N2C(C(=O)[O-])=C(SC3Cn4cnc[n+]4C3)[C@H](C)[C@H]12` (stereo partly drawn), for which the Potency result in test [1], in [2], in [3], in test [4], in test [5] and in [8] was “inactive” throughout.

In the case of `CCC(=O)OCC(=O)[C@@]1(OC(=O)CC)[C@@H](C)C[C@H]2[C@@H]3CCC4=CC(=O)C=C[C@]4(C)[C@@]3(Cl)[C@@H](O)C[C@@]21C`, the Potency entry in test [1], in test [5], in [8] and in [9] was “inactive” in each case. The Potency in test [2] was 13.3 µM (active); in test [3], 15 µM (active); in test [4] it was 13.3 µM (active); in test [7], 0.0094 µM (active).
